Laboratory results: PubChem BioAssay AID651958 (The Scripps Research Institute Molecular Screening Center, 2012)
Hit rate of the full screen: of about 370,000 compounds, about 2,000 (0.54%) were called active. This excerpt belongs to a sample that is enriched for actives. Values without a mark were called inactive. Rule as the data show it: active = inhibition above about 30%; inactive = the rest.

test system: Crimean-Congo hemorrhagic fever virus L polyprotein viral ovarian tumor (vOTU) protease domain; assay: CCHFV vOTU protease inhibitors, primary screen, biochemical, Pep-AMC substrate, fluorescence (AID 651958); settings: at 11.5 µM, hits give high values; also: 0% = vehicle wells with enzyme and 100% = no enzyme wells

| Structure (SMILES) | inhibition |
| --- | --- |
| Cc1ccc(C(C(=O)NC2CCCC2)N(Cc2ccco2)C(=O)CCC(=O)Nc2ccccn2)cc1 (stereo unspecified) | 3.43% |
| O=C(Nc1cccc(S(=O)(=O)N2CCCC2)c1)c1cncc(Br)c1 | 6.4% |
| O=C(CNC(c1ccccc1)c1ccccc1)Nc1ccc(F)cc1 | -6.64% |
| CCCCCC(=O)N1C[C@H](O)[C@@H](n2cc(COC(=O)c3ccccc3)nn2)C[C@@H]1c1ccc(C)cc1 | 30.5% (active) |
| COc1ccc(C(=O)OCCN(C)C2CN(Cc3cn(Cc4cccc(C)c4)nn3)S(=O)(=O)C2)cc1OC (stereo unspecified) | -1.74% |
| Cc1ccc(-c2ccc(/C=C(\C#N)C(N)=S)o2)c([N+](=O)[O-])c1 | 16.7% |
| O=C(c1ccc(N2CCCC2=O)cc1)N1CCN(c2ccc(C(F)(F)F)cc2[N+](=O)[O-])CC1 | 3.99% |
| CCn1c(SCC(=O)NC2=NCCS2)nnc1C(C)NC(=O)c1ccccc1F (stereo unspecified) | 0.18% |
| Cc1cc(Cl)c(S(=O)(=O)NCc2cccnc2)cc1OCC(N)=O | -2.02% |
| CC(C)NS(=O)(=O)c1ccc(NC(=O)C2CCCCC2)cc1 | -0.67% |
| COC(=O)CN1C(=O)C2(C(C(=O)OC)=C(N)Oc3ccccc32)C2=C1CC(C)(C)CC2=O (stereo unspecified) | -11.2% |
| COc1cc(C(=O)N2CCN(C/C=C/c3ccccc3)CC2)cc(OC)c1C | 11.4% |
| CC(=O)NS(=O)(=O)c1ccccc1 | -12.3% |
| COc1ccc2c(c1)C(C)=CC(C)(C)N2C(=O)Nc1ccccc1 | 51.4% (active) |
| COc1ccc(-n2nnnc2C(c2cccc3ccccc23)N2CCC(n3c(=O)[nH]c4ccccc43)CC2)cc1 (stereo unspecified) | 7.58% |
| CN1OC[C@@H]2CN(C(=O)c3cccnc3)[C@H](c3ccc(N4CCCCC4)cc3)C[C@@H]21 | -0.01% |
| NCCN1CCN2C(=O)CN(C(=O)c3ccccc3)CC12 (stereo unspecified) | 12.1% |
| CCOC(=O)c1cc2c(=O)[nH]c(C(Cl)(Cl)Cl)nc2o1 | -3.85% |
| COc1ccc2c(c1)CCc1cn3ncc(C#N)c3nc1-2 | -345% |

| Structure (SMILES) | inhibition |
| --- | --- |
| CSc1ncc(C(=O)Nc2ccc(C)cc2C)c(C)n1 | -3.39% |
| COc1cc2c(cc1OC)C(Cc1cc(OC)c(OC)cc1[N+](=O)[O-])=NCC2 | 40% (active) |
| Cc1nn(CCCC(=O)NCc2ccccc2Cl)c(=O)c2nccn12 | 3.6% |
| Cc1oc2c(c1C(=O)N1CCOCC1)C(=O)c1ccccc1C2=O | 70.8% (active) |
| CC(NC(=O)CN1CCN(Cc2ccc(Cl)cc2)C1=O)c1ccc2c(c1)OCCO2 (stereo unspecified) | 11.5% |
| CCCCC(=O)N(C)c1c(CC)nc2c(OCc3ccc(Cl)cc3Cl)cccn12 | 28.5% |
| CC(=O)Nc1ccc(SCC(=O)Nc2ccccc2Oc2ccccc2)cc1 | -1.09% |
| COc1ccc(NC(=O)CNC(=O)Cn2ccc3ccccc3c2=O)c(OC)c1 | -6.81% |
| CN1CCCc2cc(C#N)c(=O)[nH]c21 | -314% |
| OCC(CO)(CO)NCc1ccc(-c2ccccc2)cc1 | -4.11% |
| Cc1cc(C)c2c(=O)[nH]c(SCC(=O)Nc3ccc(Br)cc3)nc2n1 | 36% (active) |
| Cc1oc2c(F)c(F)c(F)c(F)c2c1S(=O)(=O)Nc1cccc(C(F)(F)F)c1 | 43.8% (active) |
| Cc1nnc(NC(=O)Nc2ccc(Cl)c(Cl)c2)s1 | 43.4% (active) |
| CCN(CC(=O)NCc1cccs1)c1nnnn1-c1ccccc1 | -6.07% |
| CC(C)c1ccc(Nc2ncccc2C#N)cc1 | 7.01% |
| Cc1cc(C)cc(NC(=S)NC2CC3CCCC(C2)N3Cc2cccs2)c1 (stereo unspecified) | -9.42% |
| CCOCCc1c(O)[nH]c(=S)[nH]c1=O | 5.12% |
| CCc1ccc(NC(=O)CN2C(=O)COc3ccc(S(=O)(=O)N4CCCC4)cc32)cc1 | -0.54% |
| CC(=O)N(C1=C(Cl)C(=O)c2ccccc2C1=O)c1ccc(C(=O)O)cc1 | 99.3% (active) |

| Structure (SMILES) | inhibition |
| --- | --- |
| CC(C)(C)OC(=O)NCCCCCNC(=O)c1[nH]cnc1C(=O)Nc1nccs1 | 0.59% |
| Cc1ccc(CSc2nc3[nH]ncc3c(=O)[nH]2)cc1 | -0.35% |
| CCn1c(C)nc2cc(C(=O)NNS(=O)(=O)c3ccc(C)cc3C)ccc21 | -9.65% |
| O=C(COc1ccc(Cl)cc1)N1CCN(c2cccc(C(F)(F)F)c2)CC1 | 32.4% (active) |
| Oc1ccc(CNc2ccccc2O)cc1 | 37% (active) |
| CCCc1ccc(OCC(O)CN2CCN(CCO)CC2)cc1 (stereo unspecified) | -10.8% |
| COc1cc(CN2CCCN(C)CC2)c([N+](=O)[O-])cc1OC | -3.03% |
| CC1(C)CC(=O)C(N=Nc2c(F)cccc2F)=C(O)C1 | 10.4% |
| COc1ccc(Br)cc1S(=O)(=O)N1CCN=C1C | -6.47% |
| CC(C)NC(=O)C1(C)CCCCN1Cc1cccc(C(F)(F)F)c1 (stereo unspecified) | 0.49% |
| O=C(Oc1ccccc1C(=S)N1CCCCC1)c1cc([N+](=O)[O-])cc([N+](=O)[O-])c1 | -1.38% |
| CCc1ccc(C2C(C#N)=C(N)N(N(C)C)C3=C2C(=O)CCC3)s1 (stereo unspecified) | 1.4% |
| CN(C)C(=O)c1ccc2c(c1)C1C3CCC(C3)C1C(c1ccccc1)N2 (stereo unspecified) | 5.37% |
| COc1ccc(C2=Nc3cc(C)ccc3OC2)cc1 | 14.7% |
| COc1ccc(F)cc1C(=O)C1CCCN(C(=O)CCc2ccccn2)C1 (stereo unspecified) | 32.7% (active) |
| CC1=C(C(=O)N2CCOCC2)CC(CC(=O)NCC2CCCCC2)C(=O)N1Cc1ccc(F)cc1 (stereo unspecified) | 14% |
| COc1c(Br)cc2c(C)c(C(=O)N3CCOCC3)oc2c1Br | -3.21% |
| COCCCN(C(=S)Nc1c(C)cc(C)cc1C)C(C)c1ccncc1 (stereo unspecified) | -6.09% |
